# PubChem BioAssay AID1220 (Sanford-Burnham Center for Chemical Genomics, 2008)
# Several values for one entry are separate records, joined by “and”; a condition that tells them apart may be missing. Identical values can stand only once. Out of some 190,000 compounds screened, about 1,300 (0.68%) were called active. Cut-off read from the data, not from the text of the source: active = inhibition above about 50%; inactive = the rest. The entries come from a sample that favours actives as a whole. A structure can be active in one record and inactive in another.
# Target: Mannose-6-phosphate isomerase (Homo sapiens) (UniProt P34949)
# Experiment: MPI inhibition at elevated mannose 6-phosphate – biochemical, fluorescence intensity, high mannose 6-phosphate, primary screen (AID 1220)
# Conditions: recombinant PMI enzyme, coupled fluorescence intensity; at 20 µM; stronger effect = higher value
# Mannose-6-phosphate isomerase (Homo sapiens), sequence (P34949 whole entry, looked up): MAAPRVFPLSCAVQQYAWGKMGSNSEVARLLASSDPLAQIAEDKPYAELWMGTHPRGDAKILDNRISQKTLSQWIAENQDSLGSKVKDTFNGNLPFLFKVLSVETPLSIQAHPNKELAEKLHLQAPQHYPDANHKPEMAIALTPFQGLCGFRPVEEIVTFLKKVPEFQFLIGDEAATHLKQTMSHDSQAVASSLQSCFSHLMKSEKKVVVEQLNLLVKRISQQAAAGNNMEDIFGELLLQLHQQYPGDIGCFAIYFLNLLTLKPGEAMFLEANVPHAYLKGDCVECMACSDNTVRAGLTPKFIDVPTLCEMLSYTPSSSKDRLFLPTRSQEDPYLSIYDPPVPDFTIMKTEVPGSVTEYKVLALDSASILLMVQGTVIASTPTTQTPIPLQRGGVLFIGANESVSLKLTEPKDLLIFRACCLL
row,Compound,inhibition
1,CN(C)/C=C1/Oc2c(ccc3ccccc23)C1=O,59.2% (active)
2,CSc1nsc(/C=C/Nc2ccc(O)cc2C)c1C#N,65.8% (active)
3,COc1ccc(/C=N/NS(=O)(=O)c2ccccc2)cc1OC(=O)c1ccc(C)cc1,6.9% (inactive)
4,COc1ccc(/C=N/c2c(-c3ccc(OC)cc3)nc3n2CCS3)cc1,57.2% (active)
5,Oc1c(Cl)cc(Cl)cc1/C=N/c1nccs1,-2.8% (inactive)
6,Cc1ccnc(NS(=O)(=O)c2ccc(NC(=O)C3COc4ccccc4O3)cc2)n1 (centres undefined),-9.4% (inactive)
7,CN1CCC/C1=C/C=C1\SC(=S)NC1=O,53.1% (active)
8,CC1(C(=O)NC2CCCCCCC2)CCC(=O)N1CCN1CCOCC1 (centres undefined),-8.6% (inactive)
9,Cc1ccc(C(=O)/C=C/c2c[nH]c3ccccc23)cc1,54.4% (active)
10,CN(CP(=O)(O)CCc1ccccc1)S(C)(=O)=O,3.2% (inactive)
11,CCOC(=O)C1=C(C)NC(=O)NC1c1ccc(N(CC)CC)cc1 (centres undefined),25.8% (inactive)
12,CC1CC(C)CN(CC(=O)NC(c2ccccc2)c2ccccc2)C1 (centres undefined),-6.3% (inactive)
13,Oc1ccc(/C=N/Nc2nc(N3CCCCCC3)nc(N3CCCCCC3)n2)c(O)c1,19.9% (inactive)
14,Cc1ccc(CN2CCCNC2=O)cc1,-2.5% (inactive)
15,CC(/C=N/NC(=O)c1cc(-c2ccccc2)nc2ccccc12)=C\c1ccco1,63.2% (active)
16,COc1ccc(-c2nn(CCC#N)cc2/C=N/O)cc1OC,10.3% (inactive)
17,Cc1onc(-c2ccccc2Cl)c1C(=O)N1CCOC12CCCCC2,-6.1% (inactive)
18,O=C(O)CC1SC(=O)N(Cc2ccccc2)C1=O (centres undefined),8.1% (inactive)
19,O=[N+]([O-])c1ccccc1S(=O)(=O)N1CCN(Cc2cc3c(cc2O)OCO3)CC1,59.2% (active)
20,CCn1c(CNc2ccc(F)cc2)nnc1SCC(=O)N1CCCc2ccccc21,27.9% (inactive)
21,COc1c(O)ccc(C2NC(=O)NC(C)=C2C(=O)Nc2ccccc2C)c1[N+](=O)[O-] (centres undefined),49.8% (inactive)
22,Cc1ccc(-c2cc(C(=O)O)c3cc(Br)ccc3n2)o1,-44.6% (inactive)
23,CC1CCCC(NC(=O)COC(=O)CSc2ccc3ccccc3c2)C1C (centres undefined),7.7% (inactive)
24,COc1ccc(NC(=S)Nc2ccc3nc(C)c(C)nc3c2)cc1,54.2% (active)

row,Compound,inhibition
1,CCn1c(SCC(=O)N/N=C/C=C/c2ccco2)nnc1-c1ccccc1,-8.3% (inactive)
2,O=C(CSc1nc(O)cc(=O)[nH]1)N1c2ccccc2Sc2ccccc21,7.8% (inactive)
3,CCOC(=O)c1c(C)oc2ccc(O)c(CN3CCCCC3)c12,6.2% (inactive)
4,O=C1C=CC2C(c3ccc4c(c3)OCO4)CC1N2Cc1ccccc1 (centres undefined),63.6% (active)
5,CCOC(=O)C1CCN(c2cc(=O)n(-c3ccccc3Cl)c(=O)[nH]2)CC1,-1.4% (inactive)
6,COc1cc(N2CCCC2)c(OC)cc1/C=C1/NC(=S)NC1=O,27.9% (inactive)
7,Cc1ccc(NC(=S)Nc2ccc3cn[nH]c3c2)c(C)c1,44% (inactive)
8,O=C(O/N=C\c1ccc(N2CCOCC2)c([N+](=O)[O-])c1)c1ccc(F)cc1,8% (inactive)
9,O=C(c1ccc(C(F)(F)F)cc1)N1CCC(=O)N(C(COCc2ccccc2)Cc2ccccc2)CC1 (centres undefined),-5.1% (inactive)
10,COc1ccc(C2CCCN2C(=S)Nc2ccc(C)cc2Cl)cc1OC (centres undefined),2.1% (inactive)
11,COc1ccc(C2C(C#N)=C(N)Oc3cc(C)n(CCN4CCOCC4)c(=O)c32)cc1OC (centres undefined),-0.4% (inactive)
12,CSc1nc2ccccc2n1CC(=O)Nc1cc(C(F)(F)F)ccc1N1CCOCC1,-1.6% (inactive)
13,C=CC[n+]1c(/C=C2\C=Cc3cc(C)ccc3N2CC)ccc2ccccc21,9% (inactive)
14,O=C(Nc1ccc(N2CCCCCC2)cc1)c1ccccc1Cl,27.3% (inactive)
15,Clc1cc(Cl)cc(C2=NCCC(c3ccccc3)O2)c1 (centres undefined),15.6% (inactive)
16,CN1CCc2cc3c(c4c2[C@H]1[C@H](O)c1ccccc1-4)OCO3,16.9% (inactive)
17,COCc1cc(C)nc(SCC(=O)Nc2ccccc2C)c1C#N,-4.7% (inactive)
18,CCc1c(C(C)S(=O)(=O)c2ccc(C)cc2)[nH]c(=O)n1-c1ccc(C)cc1 (centres undefined),-35.3% (inactive)
19,Cc1cc(C)c2cc(CNC3CCCC3)c(Cl)nc2c1,3.4% (inactive)
20,CC1CCCC(C)N1C(=O)CSc1nc2ccccc2s1 (centres undefined),0.3% (inactive)
21,CC(NC(=O)c1cc(-c2ccc(Br)cc2)on1)c1ccccc1 (centres undefined),-3.3% (inactive)
22,O=[N+]([O-])c1cc([N+](=O)[O-])c2c(=Nc3ccccc3)n(-c3ccccc3)n(O)c2c1,52.9% (active)
23,CC1=C(Sc2nc3ccccc3[nH]2)C(=O)NC(C)(C)C1,0.2% (inactive)
24,CCCCOc1ccc(Br)cc1CSC(=N)N,-4.3% (inactive)

row,Compound,inhibition
1,CCCC(CCC(=O)Nc1cc([N+](=O)[O-])ccc1O)C(=O)O (centres undefined),11% (inactive)
2,CC1(C)CC(=O)C2=C(C1)Nc1ccccc1NC2c1cccnc1 (centres undefined),-11.6% (inactive)
3,O=C1C(Cl)=C(NCCCO)C(=O)c2ccccc21,2.8% (inactive)
4,CC1CCC2(CC1)NC(=O)N(NC(=O)CCl)C2=O (centres undefined),-10.3% (inactive)
5,CCOC(=O)CNC(=O)CSc1nnc(SCC(=O)NCC(=O)OCC)s1,-6.4% (inactive)
6,N#Cc1c(N2CCCCC2)nc(N)c2c(N)nc3c(c12)CC(CCl)O3 (centres undefined),47.3% (inactive)
7,CCCCn1c(NC(C)=O)c(C#N)c2nc3ccccc3nc21,57% (active)
8,CN(C(=O)c1c(Br)cnn1C)C12CC3CC(CC(C3)C1)C2,-2.3% (inactive)
9,O=C1CCCC(O)=C1C1C2=C(CCCC2=O)Oc2ccccc21 (centres undefined),6.5% (inactive)
10,CCN(CC)c1ccc(/C=N/N2CCN(Cc3cccc4ccccc34)CC2)c(O)c1,30.7% (inactive)
11,Clc1ccc(-c2ccc(C=Nc3ccc(N4CCOCC4)cc3)o2)c(Cl)c1,47.6% (inactive)
12,c1ccc2[nH]c(-c3ccnc4ccccc34)nc2c1,51.2% (active) and -1.5% (inactive)
13,CC(C)C(=O)NC(c1ccco1)c1ccc2cccnc2c1O (centres undefined),37.8% (inactive)
14,CCc1ccc(N=c2c([N+](=O)[O-])nn(-c3ccccc3)n2O)cc1,2.1% (inactive)
15,CC(C)c1nccn1S(=O)(=O)c1cccc([N+](=O)[O-])c1,-2.8% (inactive)
16,CCOC(=O)c1cnc(SC2CC(=O)N(c3ccccc3)C2=O)nc1N (centres undefined),0.1% (inactive)
17,CC1(C)CC(c2nc(-c3ccccc3)cs2)CCS1 (centres undefined),0.5% (inactive)
18,CN(C)/C=N/C1=C(C#N)C(c2cccs2)c2ccc3ccccc3c2O1 (centres undefined),55.2% (active)
19,NC(=S)Nc1ccc2c(c1)OCO2,1.7% (inactive)
20,CCCNC(=O)NCCc1c(C)[nH]c2ccccc12,0.4% (inactive)
21,OCc1ccccc1N=c1ssnc1Cl,43.7% (inactive)
22,CCC(=Nc1ccc(N)cc1)C1=C(O)C(C(=O)OC)C(C)(C)CC1=O (centres undefined),53.8% (active)
23,Cc1ccc2cccc(N=Cc3c(C)[nH]n(-c4ccccc4)c3=O)c2n1,-9.8% (inactive)
24,CC(=O)Nc1ccc2nc(NC(=O)COc3ccc([N+](=O)[O-])cc3)sc2c1,9.4% (inactive)

row,Compound,inhibition
1,CN(C)Cc1c(O)ccc2c3c(c(=O)oc12)CCCCC3,-2.7% (inactive)
2,COC(=O)C1=C(C)N(Cc2ccc(C)cc2)C(=O)/C1=C\c1cc(OC)c(OC)c(OC)c1,23.1% (inactive)
3,CC1(c2ccc(Cl)cc2Cl)OCC(Cn2ccnc2)O1 (centres undefined),3.5% (inactive)
4,Cc1cc(C)c(S(=O)(=O)/N=C2\C=CC(=O)C(Cl)=C2)c(C)c1,-6.5% (inactive)
5,CCCn1c(=O)c2ccccc2n2c(SCC(=O)Nc3cc(C)on3)nnc12,0% (inactive)
6,C=CCNC(=S)Nc1ccc2nsnc2c1,9.9% (inactive)
7,CSCCC(NC(=O)c1ccco1)C(=O)OCc1cc([N+](=O)[O-])cc2c1OCOC2 (centres undefined),5.4% (inactive)
8,Cc1c(C(N)=O)sc2ncn(CC(=O)NCCc3ccccc3)c(=O)c12,-8.4% (inactive)
9,COc1cccc(CN2CCN(Cc3[nH]c4ccccc4c3C)CC2CCO)c1 (centres undefined),-0.2% (inactive)
10,CCN(CC)c1cc(NCCO)c([N+](=O)[O-])c2nonc12,57.4% (active)
11,O=C(C[n+]1ccc(-c2cc(C(=O)Nc3cccc(C(F)(F)F)c3)c3ccccc3n2)cc1)c1cccc([N+](=O)[O-])c1,-6.2% (inactive)
12,CN1C(=O)NC(c2ccccc2)C2=C1CN(c1ccc3ccccc3c1)C2=O (centres undefined),9.4% (inactive)
13,Cn1c(/C(C#N)=C/c2cccc(O)c2)nc2ccccc21,6.4% (inactive)
14,Cn1c(NC(=O)C2CCCO2)cc(=O)n(C)c1=O (centres undefined),42.3% (inactive)
15,CCC1(C)COC2(OC1)C(=O)Nc1ccccc12 (centres undefined),8.2% (inactive)
16,CCOC(=O)/C(C#N)=C1/C=CN(Cc2ccccc2)C=N1,1.1% (inactive)
17,CC(=O)Nc1ccc(N(C(=O)CNC(=O)c2ccco2)C(C(=O)NCC2CCCO2)c2ccccc2)cc1 (centres undefined),-1.6% (inactive)
18,CC(=O)Nc1ccc(NC(=O)c2cccc3c2-c2ccccc2C3=O)cc1,-2.8% (inactive)
19,COc1cccc(C(=O)Nc2cccc(-c3ccc4nncn4n3)c2)c1OC,-2.3% (inactive)
20,CCCC1C2CN(C(C)C)CC=C2C(C#N)=C(N)C1(C#N)C#N (centres undefined),60.7% (active)
21,CCOC(=O)C1=C(N)N2C(=O)C(C)SC2=C(C(=O)OC)C1c1cccc(OC)c1 (centres undefined),2.8% (inactive)
22,O=C(N/N=C/c1c[nH]c2ccccc12)c1cc(-c2ccccc2)n[nH]1,-2.4% (inactive)
